Counter-ions that a name gives are not always drawn. ± gives the standard deviation of the averaged measurements.
Tests used:
MDA-MB-231 [1] = assay: cell viability relative to vehicle unstimulated control (fraction); higher = more viable cells; conditions: pre-treatment time: 18 h then 24 h IFNg/TNF
MDA-MB-231 [2] = assay: kynurenine production, fold change vs DMSO IFNg/TNF control; higher = more kynurenine produced (less inhibition); conditions: pre-treatment time: 18 h then 24 h IFNg/TNF
In short: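 MDA-MB-231 cells (7 × 10^4/well, 96-well plates, seeded 24 h earlier) were pre-treated 18 h with each natural product in 0.1% DMSO, then stimulated 24 h with IFNγ (1 U/ml) and TNF (6.25 ng/ml) at 37°C. Supernatant kynurenine was read at 492 nm after trichloroacetic acid and p-dimethylaminobenzaldehyde treatment, against 0–100 μM standards. Kynurenine production is the fold change over cytokine-stimulated vehicle wells on the same plate, averaged over duplicate plates in the first screening round.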
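Wherever cell viability relative to vehicle unstimulated control is given: viability of the cells left after supernatant collection, read with Deep Blue dye added for 4 h, as absorbance at 570 nm minus 600 nm.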

| Structure (SMILES) | cell viability (MDA-MB-231 [1]) | kynurenine production (MDA-MB-231 [2]) |
| --- | --- | --- |
| COC(=O)C[C@](O)(CCCC(C)(C)O)C(=O)O[C@@H]1C(OC)=C[C@]23CCCN2CCc2cc4c(cc2[C@H]13)OCO4 [Homoharringtonine] (compound dose: 10 uM) | 0.382 | 0.125 ± 0.08 |
| CO[C@@H]1C=C2[C@@H]3CC(C)(C)CC[C@]3(CO)[C@H](O)C[C@@]2(C)[C@]2(C)CC[C@H]3[C@](C)(CO)[C@@H](O[C@@H]4O[C@H](C)[C@H](O)[C@H](O[C@@H]5O[C@H](CO)[C@@H](O)[C@H](O)[C@H]5O)[C@H]4O)CC[C@]3(C)[C@@H]12 [Saikosaponin B4] (compound dose: 10 uM) | 1.12 ± 0.026 | 0.923 ± 0.21 |
| CC1(C)CC[C@]2(C(=O)O[C@@H]3O[C@H](CO)[C@@H](O)[C@H](O)[C@H]3O)CC[C@]3(C)C(=CC[C@@H]4[C@@]5(C)CC[C@H](O[C@@H]6O[C@H](C(=O)O)[C@@H](O)[C@H](O)[C@H]6O[C@H]6OC[C@@H](O)[C@H](O)[C@H]6O)C(C)(C)[C@@H]5CC[C@]43C)[C@@H]2C1 [Pseudoginsenoside RT1] (compound dose: 10 uM) | 0.9758 ± 0.0023 | 0.988 ± 0.14 |
| CC(=O)OCC1=CCC2C(C=C(C)C(=O)C3(OC(C)=O)CC(C)C(OC(=O)c4ccccc4)C3C1OC(C)=O)C2(C)C (stereo not given) [Euphorbia factor L7b] (compound dose: 10 uM) | 1.07 ± 0.03 | 0.936 ± 0.035 |
| CC(C)=CCC[C@](C)(O[C@@H]1O[C@H](CO[C@@H]2OC[C@H](O)[C@H](O)[C@H]2O)[C@@H](O)[C@H](O)[C@H]1O)[C@H]1CC[C@]2(C)[C@@H]1[C@H](O)C[C@@H]1[C@@]3(C)CC[C@H](O[C@@H]4O[C@H](CO)[C@@H](O)[C@H](O)[C@H]4O[C@@H]4O[C@H](CO)[C@@H](O)[C@H](O)[C@H]4O)C(C)(C)[C@@H]3CC[C@]12C [Ginsenoside Rb2] (compound dose: 10 uM) | 0.968 ± 0.04 | 0.88 ± 0.14 |
| COc1ccc(C[C@H]2COC(=O)[C@]2(O)Cc2ccc(O[C@@H]3O[C@H](CO)[C@@H](O)[C@H](O)[C@H]3O)c(OC)c2)cc1OC [Tracheloside] (compound dose: 10 uM) | 0.8831 ± 0.0055 | 0.824 ± 0.11 |
| C/C=C(/C)C(=O)O[C@H]1C(C)=C[C@]23C(=O)[C@@H](C=C(CO)[C@@H](O)[C@]12O)[C@H]1[C@@H](C[C@H]3C)C1(C)C [Ingenol Mebutate] (compound dose: 10 uM) | 1.01 ± 0.026 | 0.691 ± 0.18 |
| CC1(C)CC[C@]2(C(=O)O)CCC3=C([C@@H](CCl)C[C@@H]4[C@@]5(C)C[C@H](O)[C@H](O)[C@@](C)(C(=O)O)[C@@H]5CC[C@@]34C)[C@@H]2C1 [Tenuigenin] (compound dose: 10 uM) | 0.983 ± 0.068 | 0.952 ± 0.2 |
| C[n+]1cccc(C(=O)[O-])c1 [Trigonelline hydrochloride] (compound dose: 10 uM) | 0.913 | 0.906 ± 0.16 |
| C[C@H]1[C@H](C)CC[C@]2(CO)CC[C@]3(C)C(=CC[C@@H]4[C@@]5(C)CC[C@H](O)C(C)(C)[C@@H]5CC[C@]43C)[C@H]12 [Uvaol] (compound dose: 10 uM) | 1.03 ± 0.14 | 0.98 ± 0.3 |
| O=C1C[C@@H](c2ccc(O)cc2)Oc2cc(O)cc(O)c21 [Naringenin] (compound dose: 10 uM) | 0.921 ± 0.013 | 0.772 ± 0.011 |
| C[C@H]1COC2=C1C(=O)C(=O)c1c2ccc2c1CCCC2(C)C [Cryptotanshinone] (compound dose: 10 uM) | 0.885 ± 0.048 | 0.3818 ± 0.0038 |
| CC1(C)CC[C@]2(C(=O)O)CC[C@]3(C)C(=CC[C@@H]4[C@@]5(C)CC[C@H](O[C@@H]6O[C@H](C(=O)O)[C@@H](O)[C@H](O)[C@H]6O[C@@H]6O[C@H](CO)[C@@H](O)[C@H](O)[C@H]6O)C(C)(C)[C@@H]5CC[C@]43C)[C@@H]2C1 [Zingibroside R1] (compound dose: 10 uM) | 1.19 ± 0.15 | 1.06 ± 0.15 |
| CC(CC(=O)C[C@@H](C)[C@H]1CC(=O)[C@@]2(C)C3=C(C(=O)C[C@]12C)[C@@]1(C)CCC(=O)C(C)(C)[C@@H]1C[C@@H]3O)C(=O)O (stereo not given in full) [Ganoderic acid D] (compound dose: 10 uM) | 0.916 ± 0.036 | 0.869 ± 0.11 |
| CC(C)C1=CC2=CC[C@@H]3[C@](C)(CCC[C@@]3(C)C(=O)O)[C@H]2CC1 [Abietic acid] (compound dose: 10 uM) | 1.08 ± 0.025 | 0.803 ± 0.22 |

Source: the supplement of paper PMC13094657
